Reference: PubChem BioAssay
Active and inactive are the calls of the source.

Assays:
[1] = tested on: XIP peptide (Xip251-270) binding; experiment: XIP fragment 251-270 binding compounds – biochemical, small-molecule microarray, fluorescence 635/667 nm, 0.1 µg/mL protein, primary screen (AID 1182); settings: fluorescent protein binding, 635 nm, higher = more signal, called active from +8 up or from −8 down
XIP peptide (Xip251-270) = experiment: compounds binding XIP fragment 251-270 – biochemical, small-molecule microarray, fluorescence 635/667 nm, 0.5 µg/mL protein, primary screen (AID 1183); settings: fluorescence 635 nm, higher = more signal
[2] = blood-stage malaria parasite viability loss – strain 3D7, DAPI fluorescence, 100 nL, primary screen (AID 1184);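 also: parasites grown inside human red blood cells in medium with human serum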; settings: P. falciparum 3D7 growth, 3 d, higher = more signal
[3] = biological target: Homeobox protein Hox-A13 (Mus musculus) (UniProt Q62424); experiment: disruptors of Hoxa13 oligonucleotide interaction – biochemical, fluorescence polarization, labeled oligonucleotide, primary screen (AID 1185); settings: Hoxa13:DNA binding, 15 min, higher = more signal, called active from +8 up or from −8 down
Sequence of Homeobox protein Hox-A13 (Mus musculus) (Q62424 whole entry, looked up): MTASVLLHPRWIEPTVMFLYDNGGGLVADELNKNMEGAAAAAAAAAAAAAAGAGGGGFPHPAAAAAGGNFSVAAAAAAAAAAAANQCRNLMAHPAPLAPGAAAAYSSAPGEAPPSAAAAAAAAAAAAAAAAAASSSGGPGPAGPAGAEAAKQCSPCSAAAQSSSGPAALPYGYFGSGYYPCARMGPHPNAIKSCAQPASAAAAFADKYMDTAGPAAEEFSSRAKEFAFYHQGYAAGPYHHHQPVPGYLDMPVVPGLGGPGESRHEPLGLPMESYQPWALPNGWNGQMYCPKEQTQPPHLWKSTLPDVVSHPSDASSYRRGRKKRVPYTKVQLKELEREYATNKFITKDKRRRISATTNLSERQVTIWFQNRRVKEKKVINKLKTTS

| SMILES | composite z-score [1] | composite z-score (XIP peptide (Xip251-270)) | z-score [2] | z-score [3] |
| --- | --- | --- | --- | --- |
| CCOC(=O)[C@H](CC(C)C)NC(=O)CCC1CC(OC(=O)NCCc2ccc(F)cc2)CC2(CCCC(COC(=O)NCCOc3ccccc3)O2)O1 (some centres undefined) | 0.679 (inactive) | 0.31 | -2.02 | -6.97 (inactive) |
| COC(=O)[C@H](C)NC(=O)CCC1CC(OC(=O)NCCc2ccc(F)cc2)CC2(CCCC(COC(=O)NCCC(C)C)O2)O1 (some centres undefined) | 0.162 (inactive) | 0.74 | -0.861 | -6.77 (inactive) |
| CCOC(=O)[C@H](CC(C)C)NC(=O)CCC1CC(OC(=O)NCCc2ccc(F)cc2)CC2(CCCC(COC(=O)NCCc3ccccc3OC)O2)O1 (some centres undefined) | 0.742 (inactive) | 0.578 | -1.89 | -2.36 (inactive) |
| CC(CCN1CCCCc2nc(C)c(C)cc21)=NOC[C@@H](O)COCc1ccco1 | 2.22 (inactive) | 0.863 | -0.246 | -4.37 (inactive) |
| CO[C@H]1COC(=O)[C@@H](C)COC(=O)[C@H](COCc2ccccc2)NC(=O)CC=C[C@H]1C | -0.0299 (inactive) | -0.474 | -0.386 | -1.96 (inactive) |
| C#CCCCON=C1C[C@@H](O)[C@@H](O)[C@@H]2[C@@H]3C(=O)N(c4ccc(F)cc4F)C(=O)[C@@H]3CC[C@@H]12 | 0.76 (inactive) | 0.0996 | -0.217 | -3.13 (inactive) |
